Hits are enriched below; roughly 19% of the tested compounds scored in any of these assays.
TDP1 cell CPT = qHTS for Inhibitors of human tyrosyl-DNA phosphodiesterase 1 (TDP1): qHTS in cells in presence of CPT. AID 686979, 2013. Potency, µM (highest dose often 46.2 µM), for the others: at the top dose activity change, negative = growth inhibition, most hits filed as inhibitors. actives 12% (n = 420,000). chicken DT40 Tdp1-/-;hTDP1 cells + 20 nM CPT, ATP luminescence, 48 h; also: potency is read from the fitted curve at half-maximal effect; % is scaled to controls: 0 for no effect and ±100 for the full control effect; nearly all actives have a fitted effect of over 55% in size
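Chicken DT40 Tdp1-/- cells complemented with human TDP1, 400 cells/well, exposed to compounds plus 20 nM camptothecin for at least 48 h at 37 C; viability read as ATP content by CellTiter-Glo luminescence.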
MCF10A rereplic = A quantitative high throughput screen for small molecules that induce DNA re-replication in MCF 10a normal breast cells; Potency, µM (doses to about 46.1 µM), inactives show at the highest dose activity, positive = re-replication, actives largely listed as activators; MCF 10A DNA re-replication, Hoechst nuclear intensity, 48 h; actives 2.9% (n = 350,000); AID 624296, 2012; also: potency is read from the fitted curve at half-maximal effect; % of control where 0% means no effect; nearly all actives have a fitted effect of over 50% in size
BCR signal inh = qHTS Assay to Find Inhibitors of Chronic Active B-Cell Receptor Signaling. ABC-DLBCL IkBa-CBG/CBR reporter, luminescence ratio, 4 h. actives 0.05% (n = 340,000). Potency, µM (top dose mostly 46.1 µM), for inactives: top-dose activity change, negative = inhibition, hits mostly inhibitors; active = well fitted inhibition curve with a large enough effect in the signal ratio, with a control signal flat, not every such curve was filed as active; inconclusive = small, poorly fitted or top-dose-only effect, or effect the other way, or a change in a side signal; the % refers to the signal ratio;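 also: potency is read from the fitted curve at half-maximal effect; plate controls were basal doxycycline-induced cells for no effect and cells given 10 µM MG132 for full effect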
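TMD8 human ABC-DLBCL cells with doxycycline-inducible IκBα–green luciferase fusion and unfused red luciferase, in 0.5% FBS medium; compounds up to 46 uM, 4 h at 37C. Green/red luminescence ratio, filter-overlap corrected, fitted to concentration-response curves.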
SW480 rerep = A quantitative high throughput screen for small molecules that induce DNA re-replication in SW480 colon adenocarcinoma cells; SW480 DNA re-replication, Hoechst DNA content imaging, 48 h; Potency, µM (highest dose often 46.1 µM), for the others: at the top dose re-replication activation, most hits filed as activators; actives 1.8% (n = 340,000); also: potency is read from the fitted curve at half-maximal effect; % of control where 0% means no effect; nearly all actives have a fitted effect of over 55% in size
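Readout is total intensity of Hoechst-stained nuclei, excited at 405 nm and collected at 500-530 nm. Compound treatment lasted 48 hr at 37 C in 5% CO2 before staining.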
IL1B secr inh = qHTS for Inhibitors of Inflammasome Signaling: IL-1-beta AlphaLISA Primary Screen. actives 4.7% (n = 360,000). THP-1 LPS/ATP IL-1B secretion, AlphaLISA, 16 h; active compounds read low. activity change, % at 57.5 µM. AID 743279, 2014; in the data active = activity change below about -50%; inconclusive = mostly about -30% to -49%; also: % is scaled to controls: 0 for no effect and ±100 for the full control effect
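Secreted IL-1B measured by AlphaLISA bead assay after 16 h compound exposure of THP-1 cells; compounds (final up to 57.5 uM) added 1 h before LPS (250 ng/mL) and ATP (1.25 mM) stimulation; lower signal means less secretion.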
DT40 TDP1 no CPT = qHTS for Inhibitors of human tyrosyl-DNA phosphodiesterase 1 (TDP1): qHTS in cells in absence of CPT; DT40 Tdp1-/- hTDP1 cells, no CPT, ATP luminescence, 48 h; Potency, µM (series often up to 46.2 µM), inactives show top-dose activity change, negative = growth inhibition, most hits filed as inhibitors; actives 15% (n = 420,000); AID 686978, 2013; also: potency is read from the fitted curve at half-maximal effect; % is scaled to controls: 0 for no effect and ±100 for the full control effect; nearly all actives have a fitted effect of over 55% in size
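Compound effects on proliferation are scored in DT40 Tdp1-/-;hTDP1 cells in the absence of CPT. ATP levels (CellTiter-Glo luminescence) are recorded after a ≥48 hr, 37 °C incubation.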
The depositor's hits bear a star; ? = inconclusive; . = no result given; [ ] = another dose, or the depositor's remark. Unless noted, calls follow the shape of the dose curve; as a rule, active = well fitted curve in the direction sought with a large enough effect; inconclusive = small, poorly fitted or top-dose-only effect, or another doubt; inactive = no such curve, though single readings can be large; an effect the other way counts as inactive or inconclusive.

SMILES	TDP1 cell CPT	MCF10A rereplic	BCR signal inh	SW480 rerep	IL1B secr inh	DT40 TDP1 no CPT
CC(C)(C)c1ccc(CC(=O)N2CCC2(C)C(=O)Nc2ccc(F)cc2F)cc1 (centres undefined)	23.1µM*	.	.	.	9.9	16.4µM*
COc1ccc(NC(C)=O)cc1CP(=O)(c1ccccc1)c1ccccc1	-6.6%	5.9%	0.5%	-2.8%	-9.7	15.0%
CS(=O)(=O)c1ccc2sc(NC(=O)c3cc4ccccc4o3)nc2c1	?	0.6%	-20.3%	-2.4%	-1.3	23.1µM*
COc1ccc(OC)c(NC(=O)c2cc3c(=O)n4cccc(C)c4nc3n2C)c1	10.3µM*	.	.	.	.	9.2µM*
Cc1ccc(/C=C2\SC(=S)N(CC(=O)Nc3ncc(Cc4ccccc4Cl)s3)C2=O)cc1	.	.	-3.3%	.	.	.
O=C(NCc1ccc(F)cc1)C1CCCN(c2ncnc3onc(-c4ccc(F)cc4)c23)C1 (centres undefined)	20.6µM*	.	.	.	.	16.4µM*
Cc1ccc(Cl)cc1N1CCN(C(=O)C(=O)N2CCCCC2)CC1	12.8%	-23.4%	0.5%	-1.2%	25.0	?
COc1cc(C(=O)NC(CCSC)C(=O)Nc2ccc(N3CCOCC3)cc2)cc(OC)c1OC (centres undefined)	5.2%	.	.	.	-26.3	1.9%
CN1OC[C@@H]2CN(S(=O)(=O)c3cc(Cl)cc(Cl)c3)[C@H](c3ccc(-c4ccc(C#N)cc4)cc3)C[C@@H]21	?	.	.	.	16.9	20.6µM*
COc1ccc(NCc2cc(=O)oc3cc(NC(C)=O)ccc23)cc1	9.9%	-3.6%	0.3%	3.1%	-9.2	-17.6%
N#Cc1ccc(-c2nc3ccccc3nc2-c2ccccc2)cc1C#N	?	2.2%	-15.8%	-7.4%	0.4	18.4µM*
O=C1NC[C@@H](CCCCN2CCN(CCC3CCCCC3)C(=O)C2=O)N(CCC2CCCCC2)C1=O	-16.4%	.	.	.	-4.3	-12.5%
CC(C)CCC(O)(c1ccccc1)C(CN1CCOCC1)c1ccccc1 (centres undefined)	18.4µM*	?	-0.9%	5.0%	?	16.4µM*
CCCCCCOC(=O)c1ccccc1NC(=O)/C=C/C(=O)O	16.4µM*	?	?	11.5%	-99.8*	?
COc1cccc(C(=O)Nc2ccc(Cl)c(-c3nc4ccccc4[nH]3)c2)c1	?	.	.	.	.	6.51µM*
Cc1ccccc1C(=O)Nc1c(C)nc2ccccn2c1=O	-18.1%	.	.	.	.	0.4%
CC(=O)Nc1ccc2c(c1)Cc1cc(N3C(=O)C=CC3=O)ccc1-2	1.03µM*	5.17µM*	.	13µM*	-12.0	1.3µM*
CCn1nc(NC(=O)c2ccco2)c2cc3ccccc3nc21	?	20.6µM*	?	?	-10.3	?
CC1CCCN(CCCNC(=O)c2nn(C)c3c2CSc2ccccc2-3)C1 (centres undefined)	?	5.6%	-1.6%	0.4%	0.0	?
Cc1cccc(CSc2nnc(-c3ccco3)o2)c1	8.7%	0.1%	-14.2%	-8.8%	-20.9	-4.6%
Cc1cc2[nH]c3c(c[n+](C)c4ccccc34)c2cc1C	-101.8%	?	?	?	-98.6*	1.64µM*
CN(C1CCCCC1)S(=O)(=O)c1ccc2c(c1)c(=O)c(C(=O)O)cn2C	-19.3%	.	.	.	16.4	-4.0%
CCOC(=O)C1(Cc2ccccc2)CCN(Cc2cccc3c2OCO3)CC1	-20.4%	?	-0.1%	5.7%	-52.9*	?
COc1ccccc1CNC(=O)C1CCCN(c2nc3ccccc3n3cccc23)C1 (centres undefined)	?	.	.	.	.	13µM*
Cc1cc(=O)c(C(=O)N(C)CCc2ccccn2)c2n1-c1ccccc1SC(c1ccsc1)C2 (centres undefined)	-6.5%[9.04 µM]	.	.	.	.	3.1%
SMILES	TDP1 cell CPT	MCF10A rereplic	BCR signal inh	SW480 rerep	IL1B secr inh	DT40 TDP1 no CPT
CC(C)C(=O)NC(Nc1cccc2cccnc12)C(Cl)(Cl)Cl (centres undefined)	14.6µM*	1.7%	6.0%	3.6%	7.5	13µM*
Nc1ccc(CSc2ccc(Cl)cc2)cc1	15.1%	18.1%	?	-13.1%	-8.6	-1.9%
Cc1ccccc1Nc1nnc(SCc2cc(=O)n3ccsc3n2)s1	?	-0.1%	?	-3.0%	0.0	16.4µM*
CCOC(=O)N1CCC(NC(=O)CSCc2cnn(-c3ccccc3)c2-n2cccc2)CC1	?	20.7%	?	0.5%	-14.7	?
CC(C)Cc1nc2cc(NS(=O)(=O)N(C)C)cc(C(=O)N3CCc4sccc4C3)c2n1C	5.1%	.	.	.	.	0.0%
CC(C)c1cc(C(C)C)c(S(=O)(=O)N2c3ccccc3[C@@]3(Br)C[C@H]4C(=O)N[C@@H](Cc5ccccc5)C(=O)N4[C@@H]23)c(C(C)C)c1	11.6µM*	-28.2%	.	?	-18.4	11.6µM*
Cc1ccc(C)c(N2CCN(C(=O)C3CCN(S(=O)(=O)c4cccc5nsnc45)CC3)CC2)c1	18.4µM*	13.2%	24.9%	24.4%	?	18.4µM*
COc1ccc(-c2cc(C(=O)OCc3ccccn3)c3ccccc3n2)cc1	?	?	0.5%	13µM*	-4.2	?
CNc1ccc(Br)cc(C(=O)/C=C/c2cccc(OC)c2OC)c1=O	-13.4%	0.5%	?	-19.2%	-11.8	1.2%
Cc1cc(NC(=O)NC2(C(F)(F)F)Oc3ccc(Cl)cc3O2)no1 (centres undefined)	18.4µM*	-1.1%	-3.9%	9.9%	44.2	18.4µM*
CCOc1ccccc1NC(=O)CN(c1cc(C)cc(C)c1)S(=O)(=O)c1c(C)nn(C)c1C	20.6µM*	.	.	.	.	20.6µM*
CCCCCCSc1cccc(-c2nc3ccc(Cl)cn3c2NCc2ccccc2)c1	20.6µM*	20.6µM*	-0.7%	-2.9%	-6.1	23.1µM*
O=[N+]([O-])c1cc(S(=O)(=O)C(F)(F)F)ccc1Sc1nc2ccccc2[nH]1	7.31µM*	3.66µM*	?	?	-102.9*	7.31µM*
NC(=O)c1nsc(C(=O)N(Cc2ccccc2F)C(C(=O)NCC2CCCO2)c2ccc(F)cc2)c1N (centres undefined)	?	-1.2%	-0.3%	-7.1%	-25.6	?
O=Cc1c(-c2ccc(Cl)cc2)oc2ccc(O)cc12	-4.0%	10.0%	.	29.1%	-55.5*	?
O=C(CN1C(=O)NC2(CCc3ccccc32)C1=O)Nc1ccc(Cl)cc1F (centres undefined)	8.8%	.	.	.	-2.2	?

Screening data deposited in PubChem by National Center for Advancing Translational Sciences (NCATS).
